Values without a mark were called inactive. Inconclusive results are not listed. A call without a number means that no potency is given here. Calls of active or inactive are those of the source. Calls come from the whole dose curve; as a rule, active = well fitted curve in the direction sought with a large enough effect in the repeat runs; inconclusive = weak or mixed curves; inactive = no such curve, though single readings can be large; an effect the other way counts as inactive or inconclusive.
Key:
[1] = A CellTox Green Cytotoxicity Assay to monitor cytotoxicity in HEK293 cells - 40 hour (AID 1224871); note: nearly all actives have a fitted effect of over 45% in size; note: potency is the fitted concentration of half-maximal effect
Outline: (§1)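 HEK293 cells, 600/well, were preincubated 5 hours and then exposed to compounds at 37 C for up to 40 hours. A cell-impermeant cyanine dye staining dead-cell DNA was read by fluorescence at 0, 8, 16, 24, 32 and 40 h time points.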

[2] = qHTS RealTime-Glo MT Cell Viability Assay in HEK293 cells - 16 hour (AID 1224872); note: top concentration of the series differs between compounds; nearly all actives have a fitted effect of over 50% in size
Outline: (§2)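 HEK293 cells seeded with NanoLuc/prosubstrate reagent, rested 5 h at 37 C, then dosed and kept at 37 C up to 40 h. Nonlytic real-time luminescence from viable cells read at 0, 8, 16, 24, 32 and 40 h.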

[3] = qHTS RealTime-Glo MT Cell Viability Assay in HepG2 cells - 8 hour (AID 1224873); note: nearly all actives have a fitted effect of over 55% in size
Outline: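 HepG2 cells mixed with RealTime-Glo MT reagents (NanoLuc plus cell-permeant prosubstrate) were seeded at 600 cells/well, incubated 5 h at 37 C/5% CO2, then pinned with compounds in DMSO; nonlytic luminescence tracked viability during 40 h treatment.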

[4] = qHTS RealTime-Glo MT Cell Viability Assay in HEK293 cells - 40 hour (AID 1224874); settings: RealTime-Glo luminescence; max response: stronger effect = lower value; note: nearly all actives have a fitted effect of over 50% in size
Outline: (§3)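 600 cells/well were plated with the nonlytic NanoLuc/prosubstrate reagent, pre-incubated 5 h, then given 23 nL of compound in DMSO. Incubation at 37 C for 40 h, with luminescence from viable-cell-reduced substrate read repeatedly from 0 h.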

[5] = A CellTox Green Cytotoxicity Assay to monitor cytotoxicity in HepG2 cells - 16 hour (AID 1224876); note: nearly all actives have a fitted effect of over 45% in size
Outline: (§4)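 HepG2 cells, 600/well, preincubated 5 h with CellTox Green dye, then exposed to Tox21 compounds in DMSO at 37 C for up to 40 h. Dead-cell DNA fluorescence read at the indicated time point.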

[6] = qHTS RealTime-Glo MT Cell Viability Assay in HepG2 cells - 32 hour (AID 1224877); note: nearly all actives have a fitted effect of over 55% in size
Outline: (§5)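 HepG2 cells (600/well) were dispensed with RealTime-Glo reagents, incubated 5 h at 37 °C, then treated with compounds in DMSO for up to 40 h. Nonlytic NanoLuc luminescence reflecting viable cells was read at each stated time point.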

[7] = A CellTox Green Cytotoxicity Assay to monitor cytotoxicity in HepG2 cells - 24 hour (AID 1224878); note: nearly all actives have a fitted effect of over 45% in size; note: potency is the fitted concentration of half-maximal effect
Outline: as §4

[8] = A CellTox Green Cytotoxicity Assay to monitor cytotoxicity in HepG2 cells - 40 hour (AID 1224879); note: nearly all actives have a fitted effect of over 40% in size; note: potency is the fitted concentration of half-maximal effect
Outline: as §4

[9] = qHTS RealTime-Glo MT Cell Viability Assay in HEK293 cells - 0 hour (AID 1224880); note: top concentration of the series differs between compounds; nearly all actives have a fitted effect of over 45% in size
Outline: as §3

[10] = A CellTox Green Cytotoxicity Assay to monitor cytotoxicity in HepG2 cells - 0 hour (AID 1224882); note: nearly all actives have a fitted effect of over 35% in size
Outline: as §4

[11] = A CellTox Green Cytotoxicity Assay to monitor cytotoxicity in HepG2 cells - 32 hour (AID 1224883); note: nearly all actives have a fitted effect of over 50% in size
Outline: as §4

[12] = A CellTox Green Cytotoxicity Assay to monitor cytotoxicity in HEK293 cells - 8 hour (AID 1224884); note: nearly all actives have a fitted effect of over 35% in size
Outline: as §1

[13] = qHTS RealTime-Glo MT Cell Viability Assay in HepG2 cells - 16 hour (AID 1224885); note: nearly all actives have a fitted effect of over 50% in size
Outline: as §5

[14] = qHTS RealTime-Glo MT Cell Viability Assay in HEK293 cells - 24 hour (AID 1224886)
Outline: as §2

[15] = qHTS RealTime-Glo MT Cell Viability Assay in HEK293 cells - 8 hour (AID 1224887)
Outline: as §3

[16] = A CellTox Green Cytotoxicity Assay to monitor cytotoxicity in HEK293 cells - 16 hour (AID 1224888); note: nearly all actives have a fitted effect of over 35% in size; note: potency is the fitted concentration of half-maximal effect
Outline: as §1

[17] = qHTS RealTime-Glo MT Cell Viability Assay in HepG2 cells - 0 hour (AID 1224889); note: nearly all actives have a fitted effect of over 50% in size
Outline: as §5

[18] = A CellTox Green Cytotoxicity Assay to monitor cytotoxicity in HepG2 cells - 8 hour (AID 1224890); note: nearly all actives have a fitted effect of over 45% in size
Outline: as §4

[19] = A CellTox Green Cytotoxicity Assay to monitor cytotoxicity in HEK293 cells - 32 hour (AID 1224881); note: nearly all actives have a fitted effect of over 40% in size
Outline: as §1

[20] = A CellTox Green Cytotoxicity Assay to monitor cytotoxicity in HEK293 cells - 24 hour (AID 1224875)
Outline: as §1

SMILES	Potency [1]	Potency [2]	Potency [3]	max response [4] [%]	Potency [5]	Potency [6]	Potency [7]	Potency [8]	outcome [9]	outcome [10]	Potency [11]	Potency [12]	Potency [13]	Potency [14]	Potency [15]	Potency [16]	Potency [17]	Potency [18]	Potency [19]	Potency [20]
CCC(=O)c1ccccc1	inactive	inactive	inactive	5.66	inactive	inactive	inactive	inactive	inactive	inactive	inactive	inactive	inactive	inactive	inactive	inactive	inactive	inactive	–	–
COc1ncc(F)c2nc(S(=O)(=O)Nc3c(F)cccc3F)nn12	13.9 µM (active)	inactive	inactive	6.8	inactive	inactive	inactive	inactive	inactive	inactive	inactive	–	inactive	–	inactive	–	inactive	–	–	–
CCOP(=S)(OCC)Oc1cc(-c2ccccc2)on1	inactive	inactive	inactive	-12.9	inactive	inactive	inactive	inactive	–	inactive	inactive	inactive	inactive	inactive	–	inactive	inactive	inactive	inactive	–
CC(C)CC(N(C)C)C1(c2ccc(Cl)cc2)CCC1 (stereo not given)	23.9 µM (active)	inactive	inactive	-6.91	–	inactive	–	–	–	inactive	–	–	–	inactive	–	21.3 µM (active)	inactive	inactive	–	–
CCCSP(=S)(OCC)Oc1ccc(Cl)cc1Cl (stereo not given)	inactive	inactive	inactive	1.03	inactive	inactive	inactive	inactive	inactive	inactive	inactive	inactive	–	inactive	inactive	inactive	inactive	inactive	inactive	–
COc1ccc(C(=O)N2CCCC2=O)cc1	inactive	inactive	inactive	-7.3	–	inactive	–	–	–	inactive	–	inactive	inactive	–	inactive	inactive	inactive	inactive	inactive	inactive
C1CCC(C2CCCCC2)CC1	inactive	inactive	inactive	–	inactive	inactive	inactive	inactive	inactive	inactive	inactive	inactive	inactive	inactive	inactive	inactive	inactive	inactive	–	inactive
N#Cc1c(Cl)cccc1Cl	inactive	inactive	inactive	18.9	inactive	inactive	inactive	inactive	inactive	inactive	inactive	inactive	inactive	–	inactive	inactive	inactive	inactive	–	–
COC(=O)C1=CCCN(C)C1	inactive	inactive	inactive	3.81	–	inactive	inactive	inactive	–	inactive	–	inactive	inactive	inactive	inactive	inactive	inactive	inactive	–	inactive
O=C(O)C(Br)CBr (stereo not given)	inactive	inactive	inactive	26	inactive	inactive	inactive	inactive	inactive	inactive	inactive	inactive	inactive	inactive	inactive	inactive	inactive	inactive	inactive	–
NC(=O)c1cc([N+](=O)[O-])cc([N+](=O)[O-])c1	inactive	inactive	inactive	4.2	inactive	inactive	inactive	inactive	inactive	inactive	inactive	inactive	inactive	–	inactive	inactive	inactive	inactive	–	–
OC(Cn1cncn1)(c1ccc(F)cc1)c1ccccc1F (stereo not given)	inactive	inactive	inactive	-0.588	inactive	inactive	inactive	inactive	inactive	inactive	inactive	inactive	inactive	–	inactive	inactive	inactive	inactive	inactive	–
BrCCCCCCBr	inactive	inactive	inactive	2.7	inactive	inactive	inactive	inactive	inactive	inactive	inactive	inactive	inactive	–	inactive	inactive	inactive	inactive	inactive	–
CC1(C)CON(Cc2ccccc2Cl)C1=O	inactive	inactive	inactive	-0.432	inactive	inactive	inactive	inactive	inactive	inactive	inactive	inactive	–	inactive	inactive	inactive	inactive	inactive	inactive	–
CC(N)=S	inactive	inactive	inactive	1.38	inactive	inactive	inactive	inactive	inactive	inactive	inactive	inactive	inactive	–	inactive	inactive	inactive	inactive	inactive	–
CCCCOC(=O)c1ccccc1N	49.3 µM (active)	inactive	inactive	0.429	inactive	inactive	49.3 µM (active)	55.3 µM (active)	–	inactive	–	inactive	inactive	inactive	inactive	–	inactive	inactive	–	–
